# Results published in the supplement of paper PMC8728848.
# Shown is part of a subset that was picked to be rich in the strongest signals.
# B1: UEA-I (Ulex europaeus), P22972 (protein)
# chain: SDDLSFKFKNFSQNGKDLSFQGDASVIETGVLQLNKVGNNLPDETGGIARYIAPIHIWNCNTGEVASFITSFSFFMETSANPKAATDGLTFFLAPPDSPLRRAGGYFGLFEDTKDNDSSYQTVAVEFDTIGSPVNFDDPGFPHIGIDVNRVKSINAERWNKRYGLNNVANVEIIYEASSKTLTASLTYPSDQTSISVTSIVDLKEILPEWVSVGFSGGTYIGRQATHEVLNWYFTSNLIN
# Experiments:
# Assay in all cases: glycan array binding signal (z-score within array); higher = stronger binding
# Conditions in all cases: glycan notation: IUPAC condensed, linker removed
# [1] = biological target: Fuc(a1-2)Gal(b1-3)GalNAc(b1-4)[Neu5Ac(a2-3)]Gal(b1-4)Glc
# Method in brief: (§1)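 Arrays were curated from the Consortium for Functional Glycomics database, 3228 in total, and kept only where the protein sequence was available. Binding is expressed as a within-array Z-score. This score was averaged across arrays of the same protein sequence at different concentrations or buffers and across linkers, and negative values can be read as non-binding.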
# Fuc(a1-2)Gal(b1-4)Glc = biological target: Fuc(a1-2)Gal(b1-4)Glc
# Method in brief: as §1
# Fuc(a1-2)Gal(b1-4)Glc6S = biological target: Fuc(a1-2)Gal(b1-4)Glc6S
# Method in brief: as §1
# Fuc(a1-2)Gal(b1-4)GlcNAc = biological target: Fuc(a1-2)Gal(b1-4)GlcNAc
# Method in brief: as §1
# [2] = biological target: Fuc(a1-2)Gal(b1-4)GlcNAc6S
# Method in brief: as §1
# Fuc(a1-2)Gal6S(b1-4)Glc = biological target: Fuc(a1-2)Gal6S(b1-4)Glc
# Method in brief: as §1
# [3] = biological target: Fuc(a1-2)Gal6S(b1-4)Glc6S
# Method in brief: as §1
# [4] = biological target: Fuc(a1-2)[Gal(a1-4)]Gal(b1-4)GlcNAc
# Method in brief: as §1
# [5] = biological target: Fuc(a1-2)[GalNAc(a1-3)]Gal(b1-4)GlcNAc
# Method in brief: as §1
# [6] = biological target: Fuc(a1-2)[GalNAc(a1-4)]Gal(b1-4)GlcNAc
# Method in brief: as §1
# Gal(a1-3)Gal(b1-3)GlcNAc = biological target: Gal(a1-3)Gal(b1-3)GlcNAc
# Method in brief: as §1
# Gal(a1-3)Gal(b1-4)Glc = biological target: Gal(a1-3)Gal(b1-4)Glc
# Method in brief: as §1
# Gal(a1-3)Gal(b1-4)GlcNAc = biological target: Gal(a1-3)Gal(b1-4)GlcNAc
# Method in brief: as §1
# [7] = biological target: Gal(a1-4)Gal(b1-3)GlcNAc(b1-2)Man(a1-3)[Gal(a1-4)Gal(b1-3)GlcNAc(b1-2)Man(a1-6)]Man(b1-4)GlcNAc(b1-4)GlcNAc
# Method in brief: as §1
# Gal(a1-4)Gal(b1-4)GlcNAc = biological target: Gal(a1-4)Gal(b1-4)GlcNAc
# Method in brief: as §1
# Gal(a1-4)GlcNAc = biological target: Gal(a1-4)GlcNAc
# Method in brief: as §1
# [8] = biological target: Gal(b1-4)GlcNAc(b1-2)[Gal(b1-4)GlcNAc(b1-4)]Man(a1-3)[Gal(b1-4)GlcNAc(b1-2)[Gal(b1-4)GlcNAc(b1-6)]Man(a1-6)]Man(b1-4)GlcNAc(b1-4)GlcNAc
# Method in brief: as §1
# Gal3S6S(b1-4)GlcNAc6S = biological target: Gal3S6S(b1-4)GlcNAc6S
# Method in brief: as §1
# Gal6S(b1-4)GlcNAc = biological target: Gal6S(b1-4)GlcNAc
# Method in brief: as §1
# [9] = biological target: GalNAc(a1-3)Fuc(a1-2)Gal(b1-4)GlcNAc(b1-3)[GalNAc(a1-3)Fuc(a1-2)Gal(b1-4)GlcNAc(b1-6)]GalNAc
# Method in brief: as §1
# GalNAc(b1-3)Gal = biological target: GalNAc(b1-3)Gal
# Method in brief: as §1
# [10] = biological target: Glc(a1-6)Glc(a1-6)Glc(a1-6)Glc
# Method in brief: as §1
# Glc(b1-4)Glc = biological target: Glc(b1-4)Glc
# Method in brief: as §1
# Glc(b1-6)Glc = biological target: Glc(b1-6)Glc
# Method in brief: as §1
# [11] = biological target: GlcNAc(a1-4)Gal(b1-4)GalNAc
# Method in brief: as §1
# [12] = biological target: GlcNAc(a1-6)Gal(b1-4)GlcNAc
# Method in brief: as §1
# [13] = biological target: GlcNAc(b1-2)[GlcNAc(b1-6)]Man(a1-6)[GlcNAc(b1-2)Man(a1-3)]Man(b1-4)GlcNAc(b1-4)GlcNAc
# Method in brief: as §1
# Kdn(a2-3)Gal(b1-4)GlcNAc = biological target: Kdn(a2-3)Gal(b1-4)GlcNAc
# Method in brief: as §1
# [14] = biological target: Neu5Ac(a2-3)Gal(b1-3)GalNAc
# Method in brief: as §1
# [15] = biological target: Neu5Ac(a2-3)Gal(b1-3)GlcNAc(b1-3)Gal(b1-4)GlcNAc
# Method in brief: as §1
# [16] = biological target: Neu5Ac(a2-3)Gal(b1-3)[Fuc(a1-4)]GlcNAc
# Method in brief: as §1
# [17] = biological target: Neu5Ac(a2-3)Gal(b1-3)[Fuc(a1-4)]GlcNAc(b1-3)Gal(b1-4)[Fuc(a1-3)]GlcNAc
# Method in brief: as §1
# [18] = biological target: Neu5Ac(a2-3)Gal(b1-3)[Neu5Ac(a2-6)]GalNAc
# Method in brief: as §1
# [19] = biological target: Neu5Ac(a2-3)Gal(b1-4)GlcNAc(b1-3)Gal(b1-3)GlcNAc
# Method in brief: as §1
# [20] = biological target: Neu5Ac(a2-3)Gal(b1-4)GlcNAc(b1-6)[Gal(b1-3)]GalNAc
# Method in brief: as §1
# [21] = biological target: Neu5Ac(a2-3)Gal(b1-4)GlcNAc(b1-6)[Neu5Ac(a2-3)Gal(b1-3)]GalNAc
# Method in brief: as §1
# Neu5Ac(a2-3)GalNAc = biological target: Neu5Ac(a2-3)GalNAc
# Method in brief: as §1
binder,measurement,setting,value
B1,glycan array binding signal (z-score),[1],-0.19
same,glycan array binding signal (z-score),Fuc(a1-2)Gal(b1-4)Glc,5.21
same,glycan array binding signal (z-score),Fuc(a1-2)Gal(b1-4)Glc6S,8.13
same,glycan array binding signal (z-score),Fuc(a1-2)Gal(b1-4)GlcNAc,6.42
same,glycan array binding signal (z-score),[2],6.86
same,glycan array binding signal (z-score),Fuc(a1-2)Gal6S(b1-4)Glc,4.06
same,glycan array binding signal (z-score),[3],8.02
same,glycan array binding signal (z-score),[4],5.33
same,glycan array binding signal (z-score),[5],-0.183
same,glycan array binding signal (z-score),[6],4.61
same,glycan array binding signal (z-score),Gal(a1-3)Gal(b1-3)GlcNAc,-0.18
same,glycan array binding signal (z-score),Gal(a1-3)Gal(b1-4)Glc,-0.172
same,glycan array binding signal (z-score),Gal(a1-3)Gal(b1-4)GlcNAc,-0.186
same,glycan array binding signal (z-score),[7],-0.17
same,glycan array binding signal (z-score),Gal(a1-4)Gal(b1-4)GlcNAc,-0.176
same,glycan array binding signal (z-score),Gal(a1-4)GlcNAc,-0.174
same,glycan array binding signal (z-score),[8],-0.175
same,glycan array binding signal (z-score),Gal3S6S(b1-4)GlcNAc6S,-0.174
same,glycan array binding signal (z-score),Gal6S(b1-4)GlcNAc,-0.188
same,glycan array binding signal (z-score),[9],-0.158
same,glycan array binding signal (z-score),GalNAc(b1-3)Gal,-0.18
same,glycan array binding signal (z-score),[10],-0.177
same,glycan array binding signal (z-score),Glc(b1-4)Glc,-0.178
same,glycan array binding signal (z-score),Glc(b1-6)Glc,-0.185
same,glycan array binding signal (z-score),[11],-0.175
same,glycan array binding signal (z-score),[12],-0.176
same,glycan array binding signal (z-score),[13],-0.186
same,glycan array binding signal (z-score),Kdn(a2-3)Gal(b1-4)GlcNAc,-0.185
same,glycan array binding signal (z-score),[14],-0.18
same,glycan array binding signal (z-score),[15],-0.182
same,glycan array binding signal (z-score),[16],-0.181
same,glycan array binding signal (z-score),[17],-0.186
same,glycan array binding signal (z-score),[18],-0.17
same,glycan array binding signal (z-score),[19],-0.178
same,glycan array binding signal (z-score),[20],-0.183
same,glycan array binding signal (z-score),[21],-0.179
same,glycan array binding signal (z-score),Neu5Ac(a2-3)GalNAc,-0.177
